Several values for one entry are separate records, joined by “and”; a condition that tells them apart may be missing. Equal entries are not always repeated. Results filed as inconclusive are left out. More than one record can exist for a structure, and the calls need not agree. Activity calls are given as the source filed them. Rule for the calls, unless noted: active = hit-call score of the fitted dose curve at least 0.9, where 1 is the maximum; inactive = score below 0.9.
Key:
[1] = read-out: Intercellular Adhesion Molecule 1 (ICAM1), ICAM1 (gene 3383); experiment: BSK_hDFCGF_ICAM1: BioMAP Diversity Plus: hDFCGF Assay for Intercellular Adhesion Molecule 1 (ICAM1) Biomarker Activity (AID 2284287); settings: primary human foreskin fibroblasts
Summary of the method: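 ICAM-1 ELISA readout 24 h after dosing, DMSO as baseline, in human dermal foreskin fibroblast cultures. Cytotoxicity checked in parallel wells by SRB staining (0.1% SRB, 10% TCA fixation, 560 nm).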

[2] = read-out: CD40, CD40 (gene 958); experiment: BSK_IMphg_CD40: BioMAP Diversity Plus: IMphg Assay for CD40 Biomarker Activity (AID 2284288); settings: primary human endothelial cells with macrophages
Summary of the method: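 ELISA read-out of cell-surface CD40 at 24 h in human venular endothelial cell/macrophage co-cultures. Activity fitted in the positive direction against DMSO; parallel SRB staining (560 nm) gauges overt cytotoxicity.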

[3] = read-out: TIMP metallopeptidase inhibitor 2 (TIMP2), TIMP2 (gene 7077); experiment: BSK_hDFCGF_TIMP2: BioMAP Diversity Plus: hDFCGF Assay for TIMP metallopeptidase inhibitor 2 (TIMP2) Biomarker Activity (AID 2284289); settings: primary human foreskin fibroblasts
Summary of the method: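 Primary human foreskin fibroblasts in the hDFCGF system, dosed for 24 h; TIMP-2 level measured by ELISA, fitted in the positive direction against DMSO; cytotoxicity checked in parallel by sulforhodamine B total protein staining.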

[4] = read-out: Interleukin-1 alpha (IL1a), IL1A (gene 3552); experiment: BSK_IMphg_IL1a: BioMAP Diversity Plus: IMphg Assay for Interleukin-1 alpha (IL1a) Biomarker Activity (AID 2284290); settings: primary human endothelial cells with macrophages
Summary of the method: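 IL-1α is quantified by ELISA at 24 h in the endothelial/macrophage IMphg co-culture, with gain of signal fitted relative to DMSO. Parallel SRB total-protein staining flags overt toxicity.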

[5] = read-out: E-selectin (Homo sapiens) (UniProt P16581); experiment: BSK_IMphg_ESelectin: BioMAP Diversity Plus: IMphg Assay for Eselectin Biomarker Activity (AID 2284291); settings: primary human endothelial cells with macrophages
Summary of the method: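 Analysed against DMSO baseline in the positive fitting direction, this endpoint is an ELISA read of E-selectin. It comes from human venular endothelial cells co-cultured with macrophages, sampled 24 h post-dose.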

[6] = BSK_IMphg_SRB: Viability Assessment in the BioMAP Diversity Plus: IMphg Assay (AID 2284292); settings: primary human endothelial cells with macrophages;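 note: measured one day after compound addition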
Summary of the method: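 SRB viability endpoint: cultures of human endothelial cells plus macrophages fixed with 10% TCA, stained with 0.1% SRB, read at 560 nm 24 h post-dosing. Only gain-of-signal fitted, relative to DMSO.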

[7] = read-out: Macrophage colony-stimulating factor (MCSF), CSF1 (gene 1435); experiment: BSK_IMphg_MCSF: BioMAP Diversity Plus: IMphg Assay for Macrophage colony-stimulating factor (MCSF) Biomarker Activity (AID 2284293); settings: primary human endothelial cells with macrophages
Summary of the method: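 M-CSF was measured by ELISA in human venular endothelial cell/macrophage co-cultures dosed for 24 hours. Sulforhodamine B staining of parallel cultures assessed cytotoxicity; data fitted against DMSO baseline.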

[8] = read-out: Interleukin-10 (IL10), IL10 (gene 3586); experiment: BSK_IMphg_IL10: BioMAP Diversity Plus: IMphg Assay for Interleukin-10 (IL10) Biomarker Activity (AID 2284294); settings: primary human endothelial cells with macrophages
Summary of the method: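 IL-10 read by ELISA after 24 h chemical exposure of primary human venular endothelial cell/macrophage cocultures, with DMSO as baseline. Parallel SRB staining (560 nm) gauged overt cytotoxicity.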

[9] = BSK_IMphg_SRB.Mphg: Macrophage Viability Assessment in the BioMAP Diversity Plus: IMphg Assay (AID 2284295); settings: primary human endothelial cells with macrophages
Summary of the method: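 Cytotoxicity read-out: parallel cultures fixed with 10% TCA, stained with 0.1% sulforhodamine B, read at 560 nm. System combines venular endothelium and macrophages; sampled 24 h post-dosing, fitted positively relative to DMSO control.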

[10] = read-out: Thrombomodulin, THBD (gene 7056); experiment: BSK_LPS_Thrombomodulin: BioMAP Diversity Plus: LPS Assay for Thrombomodulin Biomarker Activity (AID 2284296); settings: primary human HUVEC with PBMC
Summary of the method: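 Thrombomodulin on the surface of LPS-activated endothelial/PBMC co-cultures was quantified by ELISA at 24 hours post-dosing, with DMSO as baseline. Parallel SRB total-protein staining flagged overt cytotoxicity.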

[11] = read-out: CD69, CD69 (gene 969); experiment: BSK_LPS_CD69: BioMAP Diversity Plus: LPS Assay for CD69 Biomarker Activity (AID 2284303); settings: primary human HUVEC with PBMC
Summary of the method: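 CD69 surface levels were read by ELISA after 24 h chemical treatment of an LPS-stimulated HUVEC plus PBMC co-culture; positive-direction fit against DMSO vehicle.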

[12] = IUF_NPC2c_oligodendrocyte_migration_120hr: Leibniz Research Institute for Environmental Medicine (IUF) 120-hour Neural Progenitor Cell Migration Assay for Oligodendrocyte Migration (NPC2c) (AID 2284297);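 note: O4-positive oligodendrocyte migration distance divided by radial glia migration distance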
Summary of the method: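 Using fetal brain neural progenitor spheres differentiating in N2 medium at 37C, compounds were present for 120 h. Oligodendrocyte migration distance, normalized to radial glia migration, was measured from imaged O4 staining.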

[13] = IUF_NPC2a_radial_glia_migration_120hr: Leibniz Research Institute for Environmental Medicine (IUF) 120-hour Neural Progenitor Cell Migration Assay for Radial Glia Migration (NPC2a) (AID 2284298)
Summary of the method: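 Exposure of 0.3 mm primary hNPC spheres runs day 0 to 120 h with a half-volume medium change at day 3. Fixed cells get Hoechst staining; high-content analysis of nuclear positions yields radial glia migration distance per well, compared against DMSO controls.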

[14] = IUF_NPC2a_radial_glia_migration_72hr: Leibniz Research Institute for Environmental Medicine (IUF) 72-hour Neural Progenitor Cell Migration Assay for Radial Glia Migration (NPC2a) (AID 2284299)
Summary of the method: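 Single 0.3 mm neurospheres were plated per well in N2 differentiation medium and exposed from the start of differentiation. After 72 hours, brightfield images were taken and radial glia migration from the sphere core edge was measured manually in four directions, averaged per well.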

[15] = IUF_NPC2b_neuronal_migration_120hr: Leibniz Research Institute for Environmental Medicine (IUF) 120-hour Neural Progenitor Cell Migration Assay for Neuron Migration (NPC2b) (AID 2284300)
Summary of the method: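 Fetal human NPC spheres migrate on PDL/laminin during 120 h compound treatment; neuronal migration distance, glia-normalized, scored versus DMSO control.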

[16] = IUF_NPC3_neuronal_differentiation_120hr: Leibniz Research Institute for Environmental Medicine (IUF) 120-hour Neuronal Differentiation Assay (NPC3) (AID 2284301)
Summary of the method: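 Value is percent TUBB3-positive neurons among Hoechst-stained nuclei in the migration area, scored by trained CNN after 120 h differentiation. Primary hNPC spheres on poly-D-lysine/laminin, N2 medium, continuous dosing from day 0, half-refeed day 3; DMSO reference.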

[17] = IUF_NPC4_neurite_length_120hr: Leibniz Research Institute for Environmental Medicine (IUF) 120-hour Neuronal Morphology Assay for Neurite Length (NPC4) (AID 2284302)
Summary of the method: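 Neurite length, the mean in um across TUBB3-stained neurons, is derived by skeletonization of high-content images after 120 h differentiation. Compound exposure, 7 concentrations plus solvent control, ran from plating of hNPC spheres on poly-D-lysine/laminin, with medium half-replaced on day 3.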

[18] = IUF_NPC5_oligodendrocyte_differentiation_120hr: Leibniz Research Institute for Environmental Medicine (IUF) 120-hour Oligodendrocyte Differentiation Assay (NPC5) (AID 2284304; active = hit-call score of the fitted dose curve at least 0.9, where 1 is the maximum;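 note: primary human fetal neural progenitor spheres plated to migrate and differentiate; share of O4-positive cells among Hoechst nuclei found by CNN image analysis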)
Summary of the method: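 After plating on poly-D-lysine/laminin, fetal-derived hNPC spheres differentiated for 120 h at 37C in compound-containing N2 medium, refreshed by half on day 3. O4 immunostaining over Hoechst nuclei in the migration zone gave oligodendrocyte percentage relative to DMSO.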

[19] = IUF_NPC4_neurite_area_120hr: Leibniz Research Institute for Environmental Medicine (IUF) 120-hour Neuronal Morphology Assay for Neurite Area (NPC4) (AID 2284305; active = hit-call score of the fitted dose curve at least 0.9, where 1 is the maximum)
Summary of the method: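 Neurite area (pixels, nuclei excluded) of TUBB3-positive neurons from hNPC spheres differentiating 5 days under continuous exposure at 37 C, 5% CO2. High-content imaging; loss of signal versus DMSO control across 7 concentrations.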

[20] = IUF_NPC2-5_cytotoxicity_72hr: Cytotoxicity Assessment at 72 hours in the Leibniz Research Institute for Environmental Medicine (IUF) Neural Progenitor Cell Migration and Differentiation Assay for Cytotoxicity (NPC2-5) (AID 2284306; active = hit-call score of the fitted dose curve at least 0.9, where 1 is the maximum;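 note: LDH release into supernatant measured by resorufin fluorescence marking membrane damage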)
Summary of the method: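 Membrane-integrity cytotoxicity at 72 h, read as LDH-driven resorufin fluorescence in supernatant. hNPC spheres from fetal cortex differentiate on coated plates in N2 medium, 37C, 5% CO2; seven serial compound concentrations plus solvent control (DMSO ≤0.1%).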

Measured: AC50

E-selectin (Homo sapiens), sequence (P16581 whole entry, looked up): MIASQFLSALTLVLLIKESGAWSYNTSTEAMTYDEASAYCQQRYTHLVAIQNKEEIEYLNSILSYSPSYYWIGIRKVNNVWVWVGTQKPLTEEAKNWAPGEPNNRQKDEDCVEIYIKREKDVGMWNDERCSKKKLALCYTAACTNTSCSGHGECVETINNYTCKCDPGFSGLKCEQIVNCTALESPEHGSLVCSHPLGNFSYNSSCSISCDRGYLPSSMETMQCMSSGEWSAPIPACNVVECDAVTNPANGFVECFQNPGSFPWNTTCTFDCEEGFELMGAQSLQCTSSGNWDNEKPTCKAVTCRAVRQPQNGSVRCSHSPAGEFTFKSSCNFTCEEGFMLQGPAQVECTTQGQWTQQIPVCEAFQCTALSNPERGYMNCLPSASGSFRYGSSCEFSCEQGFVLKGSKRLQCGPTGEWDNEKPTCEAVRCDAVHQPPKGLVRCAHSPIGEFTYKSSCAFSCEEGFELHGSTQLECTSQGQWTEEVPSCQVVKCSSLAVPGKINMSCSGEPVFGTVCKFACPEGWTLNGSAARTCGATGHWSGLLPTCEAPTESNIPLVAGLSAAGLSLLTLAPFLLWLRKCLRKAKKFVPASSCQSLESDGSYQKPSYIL

Cn1cnc([N+](=O)[O-])c1Sc1ncnc2nc[nH]c12
inactive: [1] | [2] | [3] | [4] | [6] | [9] | [10] | [11]
active: [2] 16.4 µM | [5] 2.5 µM and 9.29 µM | [7] 14.7 µM and 8.87 µM | [8] 12.6 µM

O=P(OC(CCl)CCl)(OC(CCl)CCl)OC(CCl)CCl
active: [13] 5.38 µM | [18] 4.15 µM
inactive: [12] | [14] | [15] | [16] | [17] | [19] | [20]

From PubChem BioAssay (EPA / NIEHS)
